Activity calls are given as the source filed them. Rule for the calls: active = hit-call score of the fitted dose curve at least 0.9, where 1 is the maximum; inactive = score below 0.9.
Assays:
[1] = ATG_CRE_CIS: Attagene CIS-FACTORIAL HepG2 Assay for human cAMP Responsive Element (CRE) binding protein 3 (AID 2282926); conditions: HepG2 CRE cis-reporter, Attagene multiplexed mRNA; actives raise or lower the signal
Procedure, shortened: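 Readout: fluorescently labelled reporter transcripts resolved by capillary electrophoresis after RT-PCR, taken 24 h post-dosing in transfected HepG2. Endogenous transcription factor activity drives each cis-element reporter; gain or loss of signal fitted relative to DMSO control.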

[2] = target: CCAAT/enhancer-binding protein beta (Homo sapiens) (UniProt P17676); test: ATG_C_EBP_CIS: Attagene CIS-FACTORIAL HepG2 Assay for human CCAAT/Enhancer Binding Protein (C/EBP) beta (AID 2282927); conditions: HepG2 Attagene cis-factorial transcription factor reporter; actives raise or lower the signal
Sequence of CCAAT/enhancer-binding protein beta (Homo sapiens) (P17676 whole entry, looked up): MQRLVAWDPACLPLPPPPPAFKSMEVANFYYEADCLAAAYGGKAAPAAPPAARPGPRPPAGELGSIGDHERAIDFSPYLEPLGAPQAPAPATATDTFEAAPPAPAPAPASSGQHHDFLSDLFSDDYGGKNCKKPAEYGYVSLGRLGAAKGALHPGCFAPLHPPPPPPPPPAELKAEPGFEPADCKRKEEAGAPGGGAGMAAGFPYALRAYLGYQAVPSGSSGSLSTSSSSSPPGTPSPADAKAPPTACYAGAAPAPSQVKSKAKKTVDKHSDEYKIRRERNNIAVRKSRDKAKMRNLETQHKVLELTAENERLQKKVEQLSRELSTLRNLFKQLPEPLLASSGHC
Procedure, shortened: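 Endogenous transcription factor activity in human liver HepG2 cells is inferred from induction of a CEBPB-linked reporter mRNA. Exposure lasts 24 h; activity is fitted in both directions relative to DMSO.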

[3] = ATG_CMV_CIS: Attagene CIS-FACTORIAL HepG2 Assay for human CMV (Internal Marker) (AID 2282928); conditions: HepG2 CMV promoter reporter, transcription factor profiling; actives raise or lower the signal;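 note: endpoint acts as a background internal control marker rather than a target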
Procedure, shortened: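 Reporter transcripts from transfected HepG2 cells are isolated after 24 h of chemical dosing, reverse-transcribed and amplified. Fragments labeled with 6-FAM are cut with HpaI and quantified by capillary electrophoresis; DMSO defines baseline.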

[4] = ATG_DR4_LXR_CIS: Attagene CIS-FACTORIAL HepG2 Assay for human Liver X Receptor (LXR), DR4 submotif (AID 2282929); conditions: HepG2 Attagene DR4 cis-reporter, mRNA transcription; actives raise or lower the signal
Procedure, shortened: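 Cells were transfected with multiple reporter transcription units, exposed to chemicals for 24 hours, then lysed for RNA. Reporter mRNA induction was measured by RT-PCR with capillary electrophoresis detection and fitted in both directions relative to DMSO.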

[5] = target: Aryl hydrocarbon receptor (Homo sapiens) (UniProt P35869); test: ATG_Ahr_CIS: Attagene CIS-FACTORIAL HepG2 Assay for human Aryl Hydrocarbon Receptor (Ahr) (AID 2282930); conditions: HepG2 AhR cis-factorial reporter transcription; actives raise or lower the signal
Sequence of Aryl hydrocarbon receptor (Homo sapiens) (P35869 whole entry, looked up): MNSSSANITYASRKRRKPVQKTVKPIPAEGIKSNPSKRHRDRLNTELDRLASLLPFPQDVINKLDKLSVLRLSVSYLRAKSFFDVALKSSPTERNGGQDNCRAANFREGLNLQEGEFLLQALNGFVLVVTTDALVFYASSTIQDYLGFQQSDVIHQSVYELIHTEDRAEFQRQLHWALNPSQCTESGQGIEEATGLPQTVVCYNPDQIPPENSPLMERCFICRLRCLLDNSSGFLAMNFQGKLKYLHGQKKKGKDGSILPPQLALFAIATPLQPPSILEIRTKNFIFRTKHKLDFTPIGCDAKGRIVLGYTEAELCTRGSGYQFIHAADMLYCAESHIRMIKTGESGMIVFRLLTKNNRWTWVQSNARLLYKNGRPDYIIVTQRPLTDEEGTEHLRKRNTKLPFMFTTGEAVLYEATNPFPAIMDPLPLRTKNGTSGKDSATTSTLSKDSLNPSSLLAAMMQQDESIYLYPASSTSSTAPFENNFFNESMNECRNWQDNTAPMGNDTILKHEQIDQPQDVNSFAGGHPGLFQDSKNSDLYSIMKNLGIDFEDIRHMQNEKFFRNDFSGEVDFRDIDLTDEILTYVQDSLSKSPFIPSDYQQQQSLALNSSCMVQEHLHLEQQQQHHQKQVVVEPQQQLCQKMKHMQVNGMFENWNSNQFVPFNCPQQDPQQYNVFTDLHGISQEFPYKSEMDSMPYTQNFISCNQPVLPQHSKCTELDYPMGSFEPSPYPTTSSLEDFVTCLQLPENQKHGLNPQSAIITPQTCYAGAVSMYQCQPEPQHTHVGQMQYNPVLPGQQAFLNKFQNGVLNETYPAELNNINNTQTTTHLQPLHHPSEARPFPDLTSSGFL
Procedure, shortened: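 Transient MRTU transfection of HepG2 → 24 h compound exposure → total RNA, oligo(dT) RT → PCR, 6-FAM extension, HpaI cut → CE fluorescence. DMSO = baseline; bidirectional curve fit.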

[6] = ATG_AP_1_CIS: Attagene CIS-FACTORIAL HepG2 Assay for human Activator Protein 1 (AP-1) (AID 2282931); conditions: HepG2 Attagene cis-factorial AP-1 reporter mRNA; actives raise or lower the signal
Procedure, shortened: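 Endogenous transcription-factor activity in human HepG2 liver cells is read through a cis-promoter reporter transcript, sampled 24 h after dosing. Detection uses RT-PCR with capillary electrophoresis; values come from bidirectional fitting relative to DMSO.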

[7] = ATG_AP_2_CIS: Attagene CIS-FACTORIAL HepG2 Assay for human Activator Protein 2 (AP-2) (AID 2282932); conditions: HepG2 AP-2 cis-reporter, Attagene transcription factor profiling; actives raise or lower the signal
Procedure, shortened: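 Transiently transfected HepG2 cells are exposed to chemical for 24 h. Reporter transcripts are then measured as fluorescence following RT-PCR and capillary separation, and gain- or loss-of-signal is fitted relative to DMSO.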

[8] = ATG_BRE_CIS: Attagene CIS-FACTORIAL HepG2 Assay for human Bone Morphogenetic Protein (BMP) Response Element (BRE) (AID 2282933); conditions: HepG2 BMP response element reporter, Attagene transcription factor profiling; actives raise or lower the signal
Procedure, shortened: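 After a 24 h chemical treatment, transiently transfected HepG2 cells were lysed for RNA; reporter transcripts were quantified by fluorescent RT-PCR and capillary electrophoresis, normalised to DMSO.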

[9] = target: Retinoic acid receptor alpha (Homo sapiens) (UniProt P10276); test: ATG_DR5_RAR_CIS: Attagene CIS-FACTORIAL HepG2 Assay for human Retinoic Acid Receptor Alpha (RARE), DR5 submotif (AID 2282934); conditions: HepG2 Attagene cis-factorial RARE DR5 reporter, mRNA; actives raise or lower the signal;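 for AC50: reporter responds to endogenous RAR alpha beta and gamma in HepG2 not RARA alone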
Sequence of Retinoic acid receptor alpha (Homo sapiens) (P10276 whole entry, looked up): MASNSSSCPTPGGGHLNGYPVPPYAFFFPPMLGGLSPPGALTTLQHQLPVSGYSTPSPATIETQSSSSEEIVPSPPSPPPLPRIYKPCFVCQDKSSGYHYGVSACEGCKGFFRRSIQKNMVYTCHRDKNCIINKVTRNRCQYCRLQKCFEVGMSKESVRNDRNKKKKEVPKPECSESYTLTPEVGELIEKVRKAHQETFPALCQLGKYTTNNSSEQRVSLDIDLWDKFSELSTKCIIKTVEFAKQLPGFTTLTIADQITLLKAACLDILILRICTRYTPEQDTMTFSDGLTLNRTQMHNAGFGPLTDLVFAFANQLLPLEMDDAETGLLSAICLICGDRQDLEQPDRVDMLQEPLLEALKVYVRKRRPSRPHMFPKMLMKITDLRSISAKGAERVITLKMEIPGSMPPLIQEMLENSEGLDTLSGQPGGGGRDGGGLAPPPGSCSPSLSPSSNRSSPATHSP
Procedure, shortened: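 Transient MRTU transfection of HepG2; 24 h compound treatment; TriZol RNA, oligo(dT) RT, PCR, FAM labelling, capillary electrophoresis. Bidirectional fit vs DMSO. Endogenous TF activity at DR5 RARE.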

[10] = target: Transcription factor E2F1 (Homo sapiens) (UniProt Q01094); test: ATG_E2F_CIS: Attagene CIS-FACTORIAL HepG2 Assay for human E2F Transcription Factor 1 (AID 2282935); conditions: HepG2 Attagene cis-reporter, E2F reporter RNA transcripts; actives raise or lower the signal
Sequence of Transcription factor E2F1 (Homo sapiens) (Q01094 whole entry, looked up): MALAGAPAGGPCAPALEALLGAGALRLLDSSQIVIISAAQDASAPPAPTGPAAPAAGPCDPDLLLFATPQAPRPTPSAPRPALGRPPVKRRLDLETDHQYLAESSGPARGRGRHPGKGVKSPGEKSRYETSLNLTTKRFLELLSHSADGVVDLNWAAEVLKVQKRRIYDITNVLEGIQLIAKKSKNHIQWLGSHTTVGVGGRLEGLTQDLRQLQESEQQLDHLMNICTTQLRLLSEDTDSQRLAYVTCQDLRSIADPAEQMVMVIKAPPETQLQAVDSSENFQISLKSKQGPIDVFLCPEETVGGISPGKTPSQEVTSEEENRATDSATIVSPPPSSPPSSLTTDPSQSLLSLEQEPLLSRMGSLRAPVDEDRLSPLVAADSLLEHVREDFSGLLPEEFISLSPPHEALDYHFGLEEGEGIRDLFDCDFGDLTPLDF
Procedure, shortened: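 Fluorescent RT-PCR products, digested with HpaI for 2 h at 37 C, are separated by capillary electrophoresis. Source RNA comes from transfected HepG2 cultures treated for 24 h.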

[11] = ATG_E_Box_CIS: Attagene CIS-FACTORIAL HepG2 Assay for human Enhancer Box (E-box) (AID 2282936); conditions: HepG2 E-box cis-reporter transcription, actives raise or lower the signal
Procedure, shortened: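 Fluorescent reporter fragments separated by capillary electrophoresis gave the signal; mRNA came from HepG2 cells transfected with cis-element reporters and treated 24 h. Curves fitted bidirectionally relative to DMSO controls.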

[12] = ATG_M_61_CIS: Attagene CIS-FACTORIAL HepG2 Assay for M61 Transcription Factor (Internal Marker) (AID 2282937); conditions: HepG2 Attagene CIS-FACTORIAL M61 internal marker reporter; actives raise or lower the signal
Procedure, shortened: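 Cells were transfected with reporter units under cis-regulatory promoters, treated with chemicals for 24 h, then lysed for RNA. Reporter transcripts were quantified by RT-PCR and capillary electrophoresis, and activity was fitted bidirectionally against DMSO.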

[13] = ATG_EGR_CIS: Attagene CIS-FACTORIAL HepG2 Assay for human Early Growth Response 1 (EGR1) (AID 2282938); conditions: HepG2 Attagene CIS-FACTORIAL EGR reporter mRNA; actives raise or lower the signal
Procedure, shortened: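 Endogenous TF activity in HepG2 liver cells was gauged through cis-promoter reporter constructs transiently transfected. After 24 h dosing, reporter mRNA was quantified by RT-PCR and capillary electrophoresis, and curves fitted in both directions versus DMSO.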

[14] = ATG_M_19_CIS: Attagene CIS-FACTORIAL HepG2 Assay for M19 Transcription Factor (Internal Marker) (AID 2282939); conditions: HepG2 Attagene CIS-FACTORIAL M19 internal marker reporter; actives raise or lower the signal
Procedure, shortened: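 In this multiplexed cell assay, transiently transfected HepG2 reporter units report endogenous transcription-factor activity; after 24 hours of treatment, labelled reporter cDNA fragments are quantified by capillary electrophoresis and fitted bidirectionally against DMSO.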

[15] = ATG_ERE_CIS: Attagene CIS-FACTORIAL HepG2 Assay for Estrogen Response Element (ERE) (AID 2282940); conditions: HepG2 ERE cis-reporter, Attagene RNA transcript; actives raise or lower the signal
Procedure, shortened: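 Measuring endogenous transcription factor output, the assay doses transfected HepG2 cells for 24 hours and quantifies reporter transcripts by fluorescent RT-PCR and capillary electrophoresis, with DMSO as baseline.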

Measured: AC50

CCOP(=O)(OCC)OC(=CCl)c1ccc(Cl)cc1Cl
active: [15] 11.1 µM
inactive: all other assays above

O=c1[nH]c2ccccc2n1C1CCN(CCCC(c2ccc(F)cc2)c2ccc(F)cc2)CC1
active: [2] 5.75 µM | [3] 3.71 µM | [4] 5.83 µM | [9] 5.87 µM | [15] 4.17 µM
inactive: all other assays above

ClCc1ccccc1CCl
active: [1] 9.56 µM | [3] 56 µM | [4] 16.6 µM | [6] 59.7 µM | [11] 33.4 µM | [13] 29.5 µM
not listed: [15]
inactive: all other assays above

CCOP(=S)(OCC)O/N=C(\C#N)c1ccccc1
active: [4] 27.7 µM | [5] 0.657 µM | [6] 42.3 µM | [8] 31.6 µM
not listed: [15]
inactive: all other assays above

C[CH2][Hg][S]c1ccccc1C(=O)O
active: [1] 2.94 µM | [2] 2.23 µM | [4] 5.13 µM | [7] 4.81 µM | [9] 1.11 µM | [11] 6.19 µM | [13] 3.71 µM
not listed: [15]
inactive: all other assays above

CCOC(=O)Cc1ccccc1
not listed: [15]
inactive: all other assays above

Clc1cnc(Oc2ccc(Oc3ncc(Cl)cc3Cl)cc2)c(Cl)c1
active: [5] 5.93 µM
not listed: [15]
inactive: all other assays above

Cc1cccc(N=Nc2ccc(N(C)C)cc2)c1
active: [5] 8.37 µM
not listed: [15]
inactive: all other assays above

CC(C)N(C(=O)CCl)c1ccccc1
active: [4] 8.6 µM | [6] 11.6 µM | [7] 50.4 µM | [9] 59.1 µM | [10] 48.1 µM | [11] 18 µM
inactive: all other assays above

CCOC(=O)CC(=O)CCl
inactive: [5] | [8] | [9] | [10] | [12] | [14] | [15]
active: [1] 176 µM | [2] 183 µM | [3] 65.7 µM | [4] 61.6 µM | [6] 75.2 µM | [7] 44 µM | [11] 128 µM | [13] 32.2 µM

Nc1nc(N)nc(Cl)n1
inactive: all assays above

C1CCC(C2CCCCC2)CC1
active: [3] 86.2 µM
inactive: all other assays above

c1ccc(-c2cccc(-c3ccccc3)c2)cc1
active: [4] 27.4 µM | [5] 21.9 µM | [15] 26.4 µM
inactive: all other assays above

CCOP(=S)(OCC)SCSc1cc(Cl)ccc1Cl
inactive: all assays above

Cc1ccc(OP(=O)(Oc2ccc(C)cc2C)Oc2ccc(C)cc2C)c(C)c1
active: [4] 11.3 µM | [11] 25.1 µM | [15] 5.48 µM
inactive: all other assays above

CNC(=O)O/N=C/C(C)(C)S(C)(=O)=O
inactive: all assays above

Cc1cccc(C)c1NC(=O)CN1CCCC1=O
inactive: all assays above

O=S(=O)(c1ccc(Cl)cc1)c1cc(Cl)c(Cl)cc1Cl
active: [1] 37.8 µM | [3] 42.5 µM | [4] 40.9 µM | [9] 100 µM
inactive: all other assays above

C[As+](C)(C)CC(=O)[O-]
inactive: all assays above

CCCCC(CC)C(=O)Cl (centres undefined)
inactive: all assays above

COC(F)(C(F)(F)C(F)(F)F)C(F)(C(F)(F)F)C(F)(F)F (centres undefined)
inactive: all assays above

C=C(C)C(=O)OCC(CC)CCCC (centres undefined)
inactive: all assays above

N#Cc1ccc(Cl)cc1
inactive: all assays above

CC(=O)C(F)(F)C(F)(F)F
inactive: all assays above

CCCCN(CCCC)C(=S)S
active: [3] 162 µM | [4] 100 µM | [6] 171 µM | [8] 146 µM | [9] 100 µM | [11] 130 µM | [13] 110 µM
inactive: all other assays above

O=NN1CCOCC1
inactive: all assays above

O=CCCl
inactive: [7] | [8] | [9] | [10] | [12] | [14] | [15]
active: [1] 24.7 µM | [2] 25 µM | [3] 60.9 µM | [4] 68.5 µM | [5] 84.7 µM | [6] 165 µM | [11] 183 µM | [13] 38.4 µM

COc1ccc([N+](=O)[O-])cc1O
inactive: all assays above

Cc1cc(C(C)(C)c2ccc(O)c(C)c2)ccc1O
inactive: [2] | [7] | [8] | [10] | [11] | [12] | [14]
active: [1] 21.8 µM | [3] 89.3 µM | [4] 12.1 µM | [5] 89 µM | [6] 83.9 µM | [9] 21.5 µM | [13] 32.4 µM | [15] 0.265 µM

FC(F)OCC(F)(F)C(F)(F)F
inactive: all assays above

CCOc1ccc(N)cc1
inactive: all assays above

Source: PubChem BioAssay (EPA / NIEHS)
